# Experimental data as given in PubChem BioAssay.
# Inconclusive results are not listed. Activity calls are given as the source filed them.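 The calls were made as follows, unless noted: active = Her2 level under about 52% in both replicate screens, with viability over 70% of control (limit read from the data); inconclusive = Her2 under the limit in one screen only, or viability under 70%; inactive = Her2 level above the set limit.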
# Assays:
# [1] = reducers of endogenous Her2 protein level, primary screen, SKBR3 breast tumor cells, AlphaScreen, ATP viability (AID 461); conditions: 18-24 h, measured here: SKBR3 viability, ATP luminescence, at 10 µM;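 as to Her2 level: lower value means less Her2 protein in the cells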;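 as to viability: percent of carrier control wells set as 100% viability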
# [2] = target: Receptor tyrosine-protein kinase erbB-2 (Homo sapiens) (UniProt P04626); assay: as above; conditions: 18-24 h, at 10 µM, stronger effect = lower value
# Receptor tyrosine-protein kinase erbB-2 (Homo sapiens), sequence (P04626 whole entry, looked up): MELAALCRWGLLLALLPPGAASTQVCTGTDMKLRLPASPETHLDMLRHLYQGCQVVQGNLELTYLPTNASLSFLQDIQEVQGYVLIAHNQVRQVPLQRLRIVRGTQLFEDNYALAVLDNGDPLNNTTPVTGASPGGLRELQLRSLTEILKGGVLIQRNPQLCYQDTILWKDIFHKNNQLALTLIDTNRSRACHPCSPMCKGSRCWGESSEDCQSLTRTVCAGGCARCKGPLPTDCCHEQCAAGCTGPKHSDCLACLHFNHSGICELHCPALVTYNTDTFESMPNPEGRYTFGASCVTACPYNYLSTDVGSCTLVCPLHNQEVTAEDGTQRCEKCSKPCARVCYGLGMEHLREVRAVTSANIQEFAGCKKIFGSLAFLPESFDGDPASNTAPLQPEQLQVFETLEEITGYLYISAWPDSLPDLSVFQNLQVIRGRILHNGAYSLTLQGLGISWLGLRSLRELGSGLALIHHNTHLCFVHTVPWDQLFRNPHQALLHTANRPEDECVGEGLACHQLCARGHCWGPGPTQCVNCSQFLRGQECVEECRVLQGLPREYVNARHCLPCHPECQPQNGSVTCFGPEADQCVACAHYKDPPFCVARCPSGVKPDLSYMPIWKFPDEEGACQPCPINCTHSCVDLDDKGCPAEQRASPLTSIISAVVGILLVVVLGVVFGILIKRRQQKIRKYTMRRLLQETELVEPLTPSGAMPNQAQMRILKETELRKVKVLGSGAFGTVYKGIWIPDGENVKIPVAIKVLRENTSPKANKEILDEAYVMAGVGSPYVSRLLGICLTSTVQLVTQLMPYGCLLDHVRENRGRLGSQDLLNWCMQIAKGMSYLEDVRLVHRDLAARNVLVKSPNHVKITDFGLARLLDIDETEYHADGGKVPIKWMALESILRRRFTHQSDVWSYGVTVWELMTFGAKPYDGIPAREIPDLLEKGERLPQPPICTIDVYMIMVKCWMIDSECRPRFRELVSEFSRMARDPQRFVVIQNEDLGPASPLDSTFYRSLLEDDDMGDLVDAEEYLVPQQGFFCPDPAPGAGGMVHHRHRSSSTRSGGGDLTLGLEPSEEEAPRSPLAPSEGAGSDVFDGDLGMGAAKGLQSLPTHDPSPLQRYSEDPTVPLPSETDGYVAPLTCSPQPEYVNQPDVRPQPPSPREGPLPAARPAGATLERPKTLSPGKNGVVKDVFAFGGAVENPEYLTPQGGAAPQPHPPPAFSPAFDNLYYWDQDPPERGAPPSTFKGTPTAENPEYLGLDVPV
# [3] = SK-BR-3 cell growth inhibitors, pilot screen, 24 h, human (AID 572;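 active = viability at or below 10% of carrier control in both of two separate runs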;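 also: compound exposure lasted between 18 and 24 h rather than exactly 24 h; 100% = carrier-treated control wells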); conditions: SK-BR-3 viability, CellTiter-Glo luminescence, at 10 µM, stronger effect = lower value
# [4] = HUVEC growth inhibition – cell-based, human, primary screen (AID 575;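 active = viability at or below 30% in both replicate assays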;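 also: 100% = median of untreated cell wells with 0.1% DMSO on each plate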); conditions: HUVEC proliferation, CellTiter-Glo luminescence, 72 h; at 10 µM; stronger effect = lower value
# [5] = growth inhibitors of H69AR lung tumor, primary screen, human, duplicate replicates (AID 580;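 active = viability at or under a set limit in both replicates, limit being median viability minus 3 SD, cut at about 48% in these data, passing the limit was not always enough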;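 also: 100% = mean luminescence of untreated wells and 0% = no signal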); conditions: H69AR lung tumor cells viability, ATP luminescence, 72 h; at 10 µM; stronger effect = lower value
# [6] = reversal of MRP1-mediated doxorubicin resistance, pilot screen, H69AR cells, doxorubicin co-treatment (AID 601;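 active = viability loss from added drug above about 55%, and viability with drug at most 40%, in both replicates, limit read from the data, passing the limit was not always enough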); conditions: CellTiter-Glo, 72 h, at 10 µM; for differential viability (reversal): stronger effect = higher value
# [7] = 384-well plate pilot, post-Golgi transport modulator project, inhibition of yeast transport mutant growth (AID 636; in the data active = inhibition above about 31%); conditions: absorbance 615 nm, about 18 h, stronger effect = higher value
# [8] = growth suppression of yeast trafficking mutant, preliminary HTS, modulators of trafficking downstream of Golgi apparatus project, 1536-format plate, OD 615 nm (AID 637; in the data active = inhibition above about 30%); conditions: yeast transport mutant growth, absorbance 615 nm, 18 h; stronger effect = higher value
# [9] = OD615 S. cerevisiae growth inhibition, permissive medium, pilot counter-assay, permissive growth control for S. cerevisiae lifespan shortening project (AID 705;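 active = growth inhibition above 25% in both replicates, a cutoff set 3 SD above the mean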); conditions: OD615, 24 h, at 10 µM, stronger effect = higher value
# [10] = Restrictive medium S. cerevisiae growth inhibition, OD615, pilot screen of yeast lifespan reduction project, restrictive growth control (AID 706;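 active = growth inhibition above a set limit, 3 SD over mean compound inhibition, in both replicates, cut at about 43% in these data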;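 also: modified DeaD lifespan yeast strain shifted to restrictive glucose medium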); conditions: OD615, 48 h, at 10 µM, stronger effect = higher value
# [11] = viability gain of MRP-1-high H69AR cells under doxorubicin, pilot screen, MRP-1 activator project, CellTiter-Glo, duplicate (AID 807;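 active = viability increase at or above a cutoff of the median across tested compounds plus 3 SD, cut at about 8.5% in these data, passing the limit was not always enough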;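 also: compound pretreatment 18-22 h then 72 h combined with doxorubicin; 0% = doxorubicin alone and 100% = vehicle without doxorubicin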); conditions: H69AR viability with doxorubicin, CellTiter-Glo luminescence; at 10 µM; stronger effect = higher value
# [12] = growth suppression of PTEN-deleted HCT116, pilot screen, cell-based, HCT116 clonal line, CellTiter-Glo (AID 824;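 active = viability at or below 27.92% in each of two runs, the all-compound median minus 4 SD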;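 also: 0% = 20 µM Hyamine control and 100% = vehicle cell control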); conditions: 60 h, at 10 µM, stronger effect = lower value
# [13] = inhibitors of the yeast RAM network, pilot screen, dse1pr::URA3 reporter, 5-FOA selection (AID 869;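 active = inhibition over a set limit, the all-compound mean plus 3 SD, in both replicate runs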;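 also: 0% = DMSO wells with no growth and 100% = 10 µM 1-NA-PP1 with full growth; RAM network block rescues cells from 5-FOA so hits raise OD615 growth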); conditions: S. cerevisiae dse1pr::URA3 5-FOA growth, OD615, 2 d; at 10 µM; stronger effect = higher value; strain carries analog-sensitive mutant Cbk1 kinase
# [14] = RAM signaling pathway blockade in yeast – S. cerevisiae, Pdr1DBD-CYC8 efflux-inhibited sensitized strain, primary screen (AID 1298;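 active = RAM network inhibition above 8.4% in each of two replicates, 3 SD over the compound average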;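 also: 0% = DMSO untreated cells without growth and 100% = 10 µM 1-NA-PP1 full growth; higher means more yeast growth rescued from 5-FOA killing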); conditions: S. cerevisiae cbk1-as DSE1-URA3 strain, 5-FOA growth OD615, 2 d; at 50 µM; stronger effect = higher value
# [15] = growth suppression of beta-catenin knockout HCT116, pilot screen, human colon tumor cells (AID 823;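 active = cell viability at or below a set limit in both duplicate runs, the limit being the all-compound median minus 4 SD, cut at about 23% in these data, passing the limit was not always enough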;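 also: 0% = wells killed by 20 µM Hyamine and 100% = untreated DMSO cell wells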); conditions: CellTiter-Glo, 60 h, at 10 µM, stronger effect = lower value
# [16] = H69AR cells + 2 uM doxorubicin, measured here: viability with 2 uM doxorubicin, stronger effect = lower value
# [17] = H69AR cells, compound alone cytotoxicity
structure (smiles),measurement,setting,value
Cc1ccc(N(C(=O)C2CCC(=O)N2)C2(C(=O)NC3CCCCC3)CCCCC2)cc1 (stereo not given),viability,[1],110%
same,Her2 level,[2],99% (inactive)
same,viability,[3],110% (inactive)
same,viability,[4],108% (inactive)
same,viability,[5],98.4% (inactive)
same,differential viability (reversal),[6]; H69AR cells + 2 uM doxorubicin,3.47% (inactive)
same,viability,[6]; [16],94.9%
same,viability,[6]; [17],98.4%
same,inhibition,[7],-0.55% (inactive)
same,inhibition,[8],-0.79% (inactive)
same,growth inhibition,[9],-9.55% (inactive)
same,growth inhibition,[10],-6.46% (inactive)
same,viability increase,[11],-2.37% (inactive)
same,viability,[12],92.9% (inactive)
same,inhibition,[13],2.28% (inactive)
same,RAM network inhibition,[14],1.79% (inactive)
O=C(CCNS(=O)(=O)c1cccc2nsnc12)NCc1cccs1,viability,[1],101%
same,Her2 level,[2],85.5% (inactive)
same,viability,[3],101% (inactive)
same,viability,[4],94.3% (inactive)
same,viability,[5],96% (inactive)
same,differential viability (reversal),[6]; H69AR cells + 2 uM doxorubicin,0.62% (inactive)
same,viability,[6]; [16],95.4%
same,viability,[6]; [17],96%
same,inhibition,[7],-9.45% (inactive)
same,inhibition,[8],4.13% (inactive)
same,growth inhibition,[9],-4.72% (inactive)
same,growth inhibition,[10],-7.42% (inactive)
same,viability increase,[11],-3.39% (inactive)
same,viability,[12],95.4% (inactive)
same,inhibition,[13],1.54% (inactive)
same,RAM network inhibition,[14],3.13% (inactive)
COc1ccccc1C(=O)NCCc1nc2ccccc2n1C,viability,[1],118%
same,Her2 level,[2],83% (inactive)
same,viability,[3],118% (inactive)
same,viability,[4],119% (inactive)
same,viability,[5],101% (inactive)
same,differential viability (reversal),[6]; H69AR cells + 2 uM doxorubicin,5.79% (inactive)
same,viability,[6]; [16],95%
same,viability,[6]; [17],101%
same,inhibition,[7],-6.76% (inactive)
same,inhibition,[8],-3.67% (inactive)
same,growth inhibition,[9],-20.8% (inactive)
same,growth inhibition,[10],0.505% (inactive)
same,viability increase,[11],0.02% (inactive)
same,viability,[15],105% (inactive)
same,inhibition,[13],2.54% (inactive)
same,RAM network inhibition,[14],5.39% (inactive)
CCOC(=O)CCCOC(=O)c1ccc(S(=O)(=O)N(C)C)cc1,viability,[1],95%
same,Her2 level,[2],84.5% (inactive)
same,viability,[3],95% (inactive)
same,viability,[4],88.7% (inactive)
same,viability,[5],100% (inactive)
same,differential viability (reversal),[6]; H69AR cells + 2 uM doxorubicin,1.72% (inactive)
same,viability,[6]; [16],98.7%
same,viability,[6]; [17],100%
same,inhibition,[7],-6.49% (inactive)
same,inhibition,[8],2.79% (inactive)
same,growth inhibition,[9],-13.7% (inactive)
same,growth inhibition,[10],-2.25% (inactive)
same,viability increase,[11],-2% (inactive)
same,viability,[12],89.6% (inactive)
same,inhibition,[13],1.5% (inactive)
same,RAM network inhibition,[14],4.96% (inactive)
CSc1ccccc1NC(=O)C1CCCO1 (stereo not given),viability,[1],97.5%
same,Her2 level,[2],110% (inactive)
same,viability,[3],97.5% (inactive)
same,viability,[4],102% (inactive)
same,viability,[5],93.9% (inactive)
same,differential viability (reversal),[6]; H69AR cells + 2 uM doxorubicin,-0.325% (inactive)
same,viability,[6]; [16],94.2%
same,viability,[6]; [17],93.9%
same,inhibition,[7],1.73% (inactive)
same,inhibition,[8],-6.03% (inactive)
same,growth inhibition,[9],-8.35% (inactive)
same,growth inhibition,[10],-0.95% (inactive)
same,viability increase,[11],-2.61% (inactive)
same,viability,[12],98.6% (inactive)
same,inhibition,[13],0.11% (inactive)
same,RAM network inhibition,[14],2.42% (inactive)
CCCSc1nc2c(cnn2-c2ccc(C)cc2)c(=O)[nH]1,viability,[1],93%
same,Her2 level,[2],99% (inactive)
same,viability,[3],93% (inactive)
same,viability,[4],7.04% (active)
same,viability,[5],19.1% (active)
same,differential viability (reversal),[6]; H69AR cells + 2 uM doxorubicin,-3.51% (inactive)
same,viability,[6]; [16],22.6%
same,viability,[6]; [17],19.1%
same,inhibition,[7],-2% (inactive)
same,inhibition,[8],-2.62% (inactive)
same,growth inhibition,[9],-8.62% (inactive)
same,growth inhibition,[10],6.35% (inactive)
same,viability increase,[11],-8.01% (inactive)
same,viability,[15],40.5% (inactive)
same,inhibition,[13],3.78% (inactive)
same,RAM network inhibition,[14],4.52% (inactive)
COc1cccc2c(=O)c3c(cnn3C)n(C)c12,viability,[1],106%
same,Her2 level,[2],100% (inactive)
same,viability,[3],106% (inactive)
same,viability,[4],84.9% (inactive)
same,viability,[5],81.9% (inactive)
same,differential viability (reversal),[6]; H69AR cells + 2 uM doxorubicin,-10.9% (inactive)
same,viability,[6]; [16],92.8%
same,viability,[6]; [17],81.9%
same,inhibition,[7],-1.97% (inactive)
same,inhibition,[8],1.27% (inactive)
same,growth inhibition,[9],-1.81% (inactive)
same,growth inhibition,[10],48.7% (active)
same,viability increase,[11],-5.44% (inactive)
same,viability,[15],87.1% (inactive)
same,inhibition,[13],1.5% (inactive)
same,RAM network inhibition,[14],0.52% (inactive)
COc1cccc(CNC(=O)CCS(=O)(=O)c2cccc3nsnc23)c1,viability,[1],106%
same,Her2 level,[2],91% (inactive)
same,viability,[3],106% (inactive)
same,viability,[4],105% (inactive)
same,viability,[5],89.6% (inactive)
same,differential viability (reversal),[6]; H69AR cells + 2 uM doxorubicin,-6.93% (inactive)
same,viability,[6]; [16],96.6%
same,viability,[6]; [17],89.6%
same,inhibition,[7],-7.67% (inactive)
same,inhibition,[8],0.95% (inactive)
same,growth inhibition,[9],-8.72% (inactive)
same,growth inhibition,[10],-10.3% (inactive)
same,viability increase,[11],-2.45% (inactive)
same,viability,[12],97.1% (inactive)
same,inhibition,[13],1.32% (inactive)
same,RAM network inhibition,[14],0.77% (inactive)
Cc1ccc(C(C(=O)NC2CCCCC2)N2CCOCC2)cc1 (stereo not given),viability,[1],95%
same,Her2 level,[2],100% (inactive)
same,viability,[3],95% (inactive)
same,viability,[4],106% (inactive)
same,viability,[5],95.8% (inactive)
same,differential viability (reversal),[6]; H69AR cells + 2 uM doxorubicin,4.12% (inactive)
same,viability,[6]; [16],91.7%
same,viability,[6]; [17],95.8%
same,inhibition,[7],-5.89% (inactive)
same,inhibition,[8],-4.13% (inactive)
same,growth inhibition,[9],-9.79% (inactive)
same,growth inhibition,[10],-10.3% (inactive)
same,viability increase,[11],-2% (inactive)
same,viability,[12],89.3% (inactive)
same,inhibition,[13],1.07% (inactive)
same,RAM network inhibition,[14],7.79% (inactive)
Cc1cc(C)c2c(=O)n(CC(=O)N3CCC(Cc4ccccc4)CC3)sc2n1,viability,[1],108%
same,Her2 level,[2],84% (inactive)
same,viability,[3],108% (inactive)
same,viability,[4],77% (inactive)
same,viability,[5],3.96% (active)
same,differential viability (reversal),[6]; H69AR cells + 2 uM doxorubicin,-6.3% (inactive)
same,viability,[6]; [16],10.3%
same,viability,[6]; [17],3.96%
same,inhibition,[7],-6.53% (inactive)
same,inhibition,[8],-2.17% (inactive)
same,growth inhibition,[9],73% (active)
same,growth inhibition,[10],89.2% (active)
same,viability increase,[11],-6.66% (inactive)
same,viability,[12],68.7% (inactive)
same,inhibition,[13],1.6% (inactive)
same,RAM network inhibition,[14],3.67% (inactive)
